Activity calls are given as the source filed them.
Experiments:
Albumin (Bos taurus) = Albumin (Bos taurus) (UniProt P02769); experiment: compounds binding labelled BSA control protein – biochemical, small-molecule microarray, Alexa647 label, 635/667 nm fluorescence, artefact control for SMM control protein annotation, profiling panel (AID 1118); details: BSA-A647 binding, fluorescence 635 nm, higher = more signal;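 also: score merges 667 nm emission intensity and signal-to-noise per printed compound spot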
[1] = probe aXIP binding to arrayed compounds – biochemical, NeuroSMM set, 635/667 nm fluorescence, primary screen (AID 1119); details: small-molecule microarray, higher = more signal, called active from +8 up or from −8 down;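 also: probe is the protein aXip251-270 applied at 1 µg/mL to compound-printed slides; binding of probe to printed compounds measured as 667 nm fluorescence plus signal to noise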
[2] = probe aNOTCH3 binding on compound microarray – biochemical, small-molecule microarray, 635/667 nm fluorescence, primary screen (AID 1120); details: higher = more signal;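 also: probe is a biotin-tagged antibody raised against NOTCH3 rather than NOTCH3 protein; score merges spot fluorescence near 667 nm with spot signal to noise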
[3] = probe aNOTCH2 binding on compound microarray – biochemical, small-molecule microarray, 635/667 nm fluorescence, primary screen (AID 1121); details: higher = more signal;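 also: score merges feature fluorescence read at 667 nm with its signal to noise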
[4] = target: Carbonic anhydrase 2 (Homo sapiens) (UniProt P00918); experiment: compounds binding carbonic anhydrase 2 – biochemical, small-molecule microarray, Alexa647-labelled CAII, profiling panel (AID 1122); details: CAII-A647 binding fluorescence, higher = more signal
[5] = COS7 lysate on small-molecule microarray, probe aHis, 635 nm (AID 1123); details: COS7 cell lysate, fluorescence, higher = more signal;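 also: z-score combines 667nm fluorescence intensity with signal-to-noise per printed compound spot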
[6] = probe aLAP1 signal on lysate-treated microarray – cell lysate, small-molecule microarray, COS7 lysate, primary screen (AID 1124); details: probe aLAP1, fluorescence, higher = more signal;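 also: lysate comes from COS7 cells expressing LAP1 and is applied at 0.3 µg/mL; score merges spot fluorescence near 667 nm with signal-to-noise over triplicate slides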
Sam68 (KHDRBS1) = experiment: compounds binding KHDRBS1 protein – biochemical, small-molecule microarray, 635 nm fluorescence, primary screen (AID 1125); details: higher = more signal;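 also: score merges 667 nm channel intensity with signal to noise over triplicate slides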
[7] = test system: Chordin-like protein 2 (CHRDL2); experiment: compounds binding chordin-like 2 – biochemical, small-molecule microarray, 635 nm fluorescence, primary screen (AID 1126); details: fluorescence 635 nm, higher = more signal;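 also: printed compound slides probed with Chrdl2 protein at 4 µg/mL for 1 h at 4 C; score merges 667 nm emission intensity with signal to noise over three replicate slides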
[8] = target: Concanavalin-A (Canavalia ensiformis) (UniProt P02866); experiment: compounds binding concanavalin A lectin – biochemical, small-molecule microarray, Alexa647 label, 635 nm, artefact control for SMM control protein annotation, primary screen (AID 1127); details: ConA-A647 binding fluorescence, higher = more signal;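 also: z combines 667 nm emission intensity with signal-to-noise across three replicate slides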
[9] = compounds binding Alexa647 anti-His antibody – biochemical, small-molecule microarray, 635 nm fluorescence, artefact control for SMM control protein annotation, primary screen (AID 1128); details: higher = more signal;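 also: score merges feature fluorescence with signal-to-noise for each printed compound spot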
[10] = test system: Human papillomavirus type 1a E7 protein (residues 1-88); experiment: HPV1a E7 small-molecule binders, primary screen, biochemical, small-molecule microarray, residues 1-88, 635 nm (AID 1129); details: small-molecule microarray binding, fluorescence 635 nm; higher = more signal
[11] = target: Focal adhesion kinase 1 (Homo sapiens) (UniProt Q05397); experiment: PTK2 protein binding on printed compound slides – biochemical, small-molecule microarray, 635/667 nm fluorescence, BSA, DTT, primary screen (AID 1130); details: 635 nm fluorescence, higher = more signal;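 also: composite of spot emission at 667 nm and signal to noise over triplicate slides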
[12] = test system: Fibrinogen (Alexa647-labelled); experiment: Alexa647-fibrinogen binding to printed small molecules – biochemical, small-molecule microarray, 635/667 nm fluorescence, artefact control for SMM control-protein annotation, profiling panel (AID 1131); details: fibrinogen-A647 binding fluorescence, higher = more signal;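 also: z-score merges 667 nm fluorescence with per-spot signal-to-noise over triplicate slides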
[13] = target: Follistatin (Homo sapiens) (UniProt P19883); experiment: FST protein binding to printed compounds – biochemical, small-molecule microarray, 635/667 nm fluorescence, primary screen (AID 1132); details: 635 nm fluorescence, higher = more signal
[14] = target: Fibroblast growth factor 2 (Homo sapiens) (UniProt P09038); experiment: basic fibroblast growth factor binding to printed compounds – biochemical, small-molecule microarray, 635/667 nm fluorescence, primary screen (AID 1133); details: FGF2, fluorescence 635/667, higher = more signal
[15] = JC-1 mitochondrial potential readout, lung cancer cells – cell-based, A549, JC-1 fluorescence, basal, 24 h, 100 nL, profiling panel (AID 1138); details: higher = more signal;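 also: A549 lung adenocarcinoma cells under basal conditions with no added stimulus; test concentration not given here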
Lefty1 = Lefty1 protein binding to printed compounds – biochemical, small-molecule microarray, 635/667 nm fluorescence, primary screen (AID 1139); details: fluorescence 635/667, higher = more signal
[16] = test system: wheat germ agglutinin (Triticum aestivum), Alexa647-labelled; experiment: Alexa647-WGA lectin binding to printed small molecules – biochemical, small-molecule microarray, 635/667 nm fluorescence, artefact control for SMM control-protein annotation, profiling panel (AID 1140); details: WGA-A647 binding, 635 nm fluorescence, higher = more signal;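 also: score merges 667 nm feature emission with signal to noise over triplicate slides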
[17] = target: Luciferin 4-monooxygenase (Photinus pyralis) (UniProt P08659); experiment: inhibition of purified Photinus pyralis luciferase – biochemical, luminescence, purified enzyme, 2006 set, primary screen (AID 1141); details: purified firefly luciferase, SteadyGlo luminescence, 30 min; higher = more signal, called active from +8 up or from −8 down;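 also: cell-free assay with purified firefly luciferase at 100 ng per well in PBS; test concentration not given here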
Chain of Luciferin 4-monooxygenase (Photinus pyralis) (P08659 whole entry, looked up): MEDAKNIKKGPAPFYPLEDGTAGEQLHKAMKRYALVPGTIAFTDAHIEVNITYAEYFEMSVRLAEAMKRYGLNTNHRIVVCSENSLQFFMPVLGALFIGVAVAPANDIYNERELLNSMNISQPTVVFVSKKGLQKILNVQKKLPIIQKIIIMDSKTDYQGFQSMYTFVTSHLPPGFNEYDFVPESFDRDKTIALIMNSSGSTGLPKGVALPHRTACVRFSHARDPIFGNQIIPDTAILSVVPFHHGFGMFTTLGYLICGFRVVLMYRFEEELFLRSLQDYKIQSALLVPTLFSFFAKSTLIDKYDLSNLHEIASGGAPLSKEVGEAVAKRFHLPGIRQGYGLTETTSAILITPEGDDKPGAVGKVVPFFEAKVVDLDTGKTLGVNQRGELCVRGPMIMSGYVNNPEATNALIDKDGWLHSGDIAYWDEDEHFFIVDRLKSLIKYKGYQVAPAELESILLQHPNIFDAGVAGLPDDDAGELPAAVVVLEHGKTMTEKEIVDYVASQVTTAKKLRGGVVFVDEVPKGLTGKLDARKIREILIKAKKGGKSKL

Chain of Concanavalin-A (Canavalia ensiformis) (P02866 whole entry, looked up): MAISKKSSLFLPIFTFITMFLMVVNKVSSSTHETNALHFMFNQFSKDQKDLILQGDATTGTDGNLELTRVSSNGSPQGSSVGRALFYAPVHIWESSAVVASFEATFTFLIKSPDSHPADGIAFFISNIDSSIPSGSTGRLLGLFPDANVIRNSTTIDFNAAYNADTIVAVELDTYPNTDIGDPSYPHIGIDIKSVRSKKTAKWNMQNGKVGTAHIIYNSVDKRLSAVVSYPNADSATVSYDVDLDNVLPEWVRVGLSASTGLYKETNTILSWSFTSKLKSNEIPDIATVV
Chain of Fibroblast growth factor 2 (Homo sapiens) (P09038 whole entry, looked up): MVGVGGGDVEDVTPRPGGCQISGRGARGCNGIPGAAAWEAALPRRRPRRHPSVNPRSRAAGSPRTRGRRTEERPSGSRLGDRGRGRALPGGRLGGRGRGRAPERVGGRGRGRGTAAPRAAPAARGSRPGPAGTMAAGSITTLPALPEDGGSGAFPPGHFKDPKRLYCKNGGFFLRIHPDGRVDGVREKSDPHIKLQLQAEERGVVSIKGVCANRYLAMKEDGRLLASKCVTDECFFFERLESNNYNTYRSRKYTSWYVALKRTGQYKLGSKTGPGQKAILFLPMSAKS
Chain of Follistatin (Homo sapiens) (P19883 whole entry, looked up): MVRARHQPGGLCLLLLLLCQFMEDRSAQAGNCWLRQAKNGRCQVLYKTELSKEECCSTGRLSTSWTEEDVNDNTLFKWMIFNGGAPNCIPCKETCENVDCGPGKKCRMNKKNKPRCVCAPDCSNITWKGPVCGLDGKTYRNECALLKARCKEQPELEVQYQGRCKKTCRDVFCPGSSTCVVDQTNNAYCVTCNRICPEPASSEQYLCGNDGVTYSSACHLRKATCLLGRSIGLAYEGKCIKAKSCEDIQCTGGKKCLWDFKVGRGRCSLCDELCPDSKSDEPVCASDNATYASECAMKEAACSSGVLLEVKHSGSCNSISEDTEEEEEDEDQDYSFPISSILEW
Chain of Albumin (Bos taurus) (P02769 whole entry, looked up): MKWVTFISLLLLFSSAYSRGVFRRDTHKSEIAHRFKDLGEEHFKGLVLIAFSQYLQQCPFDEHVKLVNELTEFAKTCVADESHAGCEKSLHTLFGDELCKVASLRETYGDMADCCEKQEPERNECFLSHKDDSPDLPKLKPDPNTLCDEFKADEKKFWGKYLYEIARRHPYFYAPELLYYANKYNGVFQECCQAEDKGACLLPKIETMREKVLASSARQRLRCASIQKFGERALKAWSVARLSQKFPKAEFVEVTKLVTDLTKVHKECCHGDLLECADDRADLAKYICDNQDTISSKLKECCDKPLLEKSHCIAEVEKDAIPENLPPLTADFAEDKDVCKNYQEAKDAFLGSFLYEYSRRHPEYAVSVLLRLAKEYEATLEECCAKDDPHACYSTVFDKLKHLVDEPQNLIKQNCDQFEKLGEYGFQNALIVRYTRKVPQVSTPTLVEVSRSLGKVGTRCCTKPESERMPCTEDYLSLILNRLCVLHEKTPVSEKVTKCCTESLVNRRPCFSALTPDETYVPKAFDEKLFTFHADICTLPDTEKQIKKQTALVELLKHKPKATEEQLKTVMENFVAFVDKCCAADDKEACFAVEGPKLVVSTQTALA
Chain of Focal adhesion kinase 1 (Homo sapiens) (Q05397 whole entry, looked up): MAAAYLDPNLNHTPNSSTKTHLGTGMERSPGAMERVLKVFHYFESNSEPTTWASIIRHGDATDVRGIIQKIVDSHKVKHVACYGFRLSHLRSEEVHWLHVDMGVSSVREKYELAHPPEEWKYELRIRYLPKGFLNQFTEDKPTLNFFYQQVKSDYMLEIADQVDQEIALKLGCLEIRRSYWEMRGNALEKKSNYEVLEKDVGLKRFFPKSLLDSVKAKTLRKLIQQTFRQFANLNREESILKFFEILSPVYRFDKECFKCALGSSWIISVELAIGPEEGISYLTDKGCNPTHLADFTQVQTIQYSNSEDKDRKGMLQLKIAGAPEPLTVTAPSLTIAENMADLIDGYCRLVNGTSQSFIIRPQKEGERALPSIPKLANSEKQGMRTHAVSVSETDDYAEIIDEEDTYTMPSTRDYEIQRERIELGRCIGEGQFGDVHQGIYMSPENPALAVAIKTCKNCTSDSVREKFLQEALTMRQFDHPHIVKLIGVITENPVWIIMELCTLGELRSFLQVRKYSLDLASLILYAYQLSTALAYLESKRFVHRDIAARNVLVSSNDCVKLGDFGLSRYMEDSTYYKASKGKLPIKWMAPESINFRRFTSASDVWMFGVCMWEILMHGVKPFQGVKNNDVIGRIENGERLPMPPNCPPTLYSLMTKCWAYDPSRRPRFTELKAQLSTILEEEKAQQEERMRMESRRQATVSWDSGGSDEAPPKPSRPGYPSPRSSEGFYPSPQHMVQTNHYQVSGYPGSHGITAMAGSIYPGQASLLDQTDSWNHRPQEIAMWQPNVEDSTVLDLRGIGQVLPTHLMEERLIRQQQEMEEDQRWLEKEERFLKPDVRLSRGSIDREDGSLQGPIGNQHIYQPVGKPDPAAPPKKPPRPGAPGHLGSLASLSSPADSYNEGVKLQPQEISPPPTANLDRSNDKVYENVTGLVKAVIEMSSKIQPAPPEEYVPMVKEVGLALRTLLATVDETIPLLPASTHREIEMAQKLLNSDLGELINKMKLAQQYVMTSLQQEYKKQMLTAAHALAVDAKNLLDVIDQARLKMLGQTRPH

Row | Compound | composite z-score (Albumin (Bos taurus)) | composite Z-score [1] | composite z-score [2] | composite z-score [3] | composite z-score [4] | composite z-score [5] | composite z-score [6] | composite z-score (Sam68 (KHDRBS1)) | composite z-score [7] | composite z-score [8] | composite z-score [9] | composite z-score [10] | composite z-score [11] | composite z-score [12] | composite z-score [13] | composite z-score [14] | z-score [15] | composite z-score (Lefty1) | composite z-score [16] | z-score [17]
1 | COC(=O)[C@H]1O[C@@H](c2c(OC)c(OC)c(C)c(OC)c2OC)[C@H](C)[C@@H](O)[C@H]1C | 0.354 | 0.0421 (inactive) | 0.0414 | -0.0349 | 0.0615 | 1.04 | -0.203 | 1.28 | 0.31 | 0.86 | 0.377 | 0.998 | 0.169 | 0.902 | 0.694 | 0.577 | 0.274 | 1.08 | 0.526 | -0.246 (inactive)
2 | COc1cccc([C@H]2Oc3ccc(OC)cc3C(=NOC[C@@H](O)[C@H]3O[C@@H]4OC(C)(C)O[C@@H]4[C@H]3O)[C@@H]2O)c1 | 0.891 | -0.563 (inactive) | 0.0831 | -0.139 | -0.149 | 0.48 | 0.248 | 0.706 | 0.461 | 0.532 | -1.33 | 0.372 | 0.263 | 0.213 | 0.418 | 0.318 | -0.315 | 0.892 | -0.0123 | -4.03 (inactive)
3 | CCOC(=O)[C@H](CC(C)C)NC(=O)CCC1CC(OC(=O)NCc2ccc3c(c2)OCO3)CC2(CCCC(COC(=O)NCc3cccc(C(F)(F)F)c3)O2)O1 (stereo not given in full) | -0.232 | -0.104 (inactive) | -0.136 | -0.169 | 0.284 | 0.292 | -0.37 | 0.119 | 0.192 | 0.0441 | 0.339 | 0.218 | 0.201 | -0.092 | 0.337 | 0.363 | -0.326 | 0.389 | 0.144 | 0.679 (inactive)
4 | CC1O[C@H]2C3=C(C(=O)[C@@H]4O[C@@H]4[C@H]3O)[C@@H]1C1[C@@H](C)OC=C3[C@H](O)C4O[C@@H]4C(=NOCc4ccccc4)[C@]312 (stereo not given in full) | -0.26 | 0.0463 (inactive) | -0.125 | -0.14 | -0.279 | 0.355 | -0.136 | -0.221 | 0.0959 | -0.207 | 0.331 | -0.492 | -0.0962 | -1.18 | -0.117 | 0.468 | 0.476 | 0.16 | -0.911 | -0.399 (inactive)
5 | O=C1C2=CC[C@H]3C(=O)N(c4cccc(Oc5ccccc5)c4)C(=O)[C@H]3[C@H]2[C@H](O)[C@@H]2O[C@H]12 | -0.0451 | -0.0708 (inactive) | 0.0179 | -0.132 | -0.146 | 0.19 | -0.0224 | 0.645 | 0.625 | 0.443 | 0.703 | 0.185 | -0.0765 | -0.156 | 0.916 | 0.425 | -0.633 | 0.755 | 0.0467 | -1.27 (inactive)

Source: PubChem BioAssay
